25 molecules from PubChem BioAssay (NCATS) can be followed below.

Inconclusive results are not listed. Unmarked numbers belong to inactive results. Activity calls are given as the source filed them. Calls come from the whole dose curve; as a rule, active = well fitted curve in the direction sought with a large enough effect; inconclusive = small, poorly fitted or top-dose-only effect, or another doubt; inactive = no such curve, though single readings can be large; an effect the other way counts as inactive or inconclusive.

A short description of experiment [1]: BET inhibitor-based combinations targeting novel dependencies in MECOM-rearranged (r) AML: OCI-AML3 cell line (AID 2202232).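 Note: series mostly up to about 46 µM; plate controls were DMSO vehicle wells for no effect and wells without cells for full effect; nearly all actives have a fitted effect of over 35% in size.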 To be noted: Potency: OCI-AML3 viability. In short, it runs like this: (§1)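 Readout: CellTiter-Glo luminescence. Exposure: 48 h, 11 concentrations, 500 cells/well. Metric: AUC and within-line Z-AUC after DMSO/empty-well normalization.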
Experiment [2] in a line: BET inhibitor-based combinations targeting novel dependencies in MECOM-rearranged (r) AML: MV-4-11 cell line (AID 2202233).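 Note: plate controls were DMSO for no effect and blank wells for full effect; nearly all actives have a fitted effect of over 45% in size.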 Put shortly:
(§2)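 Seeding density was 500 cells/well, and drug exposure lasted 48 hr under standard culture conditions. Read-out used CellTiter-Glo reagent with a 15 min room-temperature incubation before luminescence measurement; AUC and Z-AUC summarize the normalized responses.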

Experiment [3] is described as follows: BET inhibitor-based combinations targeting novel dependencies in MECOM-rearranged (r) AML: HNT-34 cell line (AID 2202234).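 Note: plate controls were vehicle wells for no effect and cell-free wells for full effect; nearly all actives have a fitted effect of over 35% in size.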 Put shortly:
as §2

Experiment [4] can be described thus: BET inhibitor-based combinations targeting novel dependencies in MECOM-rearranged (r) AML: UCSD-AML1 cell line (AID 2202235).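 Note: series mostly up to about 46 µM; plate controls were DMSO vehicle wells for no effect and blank wells for full effect; nearly all actives have a fitted effect of over 40% in size.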 In short, it runs like this:
as §2

Experiment [5] in a line: BET inhibitor-based combinations targeting novel dependencies in MECOM-rearranged (r) AML: AML-191 cell line (AID 2202236;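 note: plate controls were vehicle wells for no effect and wells without cells for full effect; nearly all actives have a fitted effect of over 35% in size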). In short, it runs like this: as §1
Experiment [6] is described as follows: BET inhibitor-based combinations targeting novel dependencies in MECOM-rearranged (r) AML: AML-194 cell line (AID 2202237;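 note: plate controls were vehicle wells for no effect and wells without cells for full effect; nearly all actives have a fitted effect of over 40% in size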). In short, it runs like this: as §1
Experiment [7] has as its target Cellular tumor antigen p53 (Homo sapiens) (UniProt P04637). Nature of the experiment: Primary qHTS for small molecule compounds that upregulate eGFP-tagged delta133p53alpha (in N-terminal) cells. (AID 2060322).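 For activation: series mostly up to about 56 µM; 0% = DMSO vehicle and 100% = reference activator.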 Note: nearly all actives have a fitted effect of over 75% in size. Note: potency is the fitted concentration of half-maximal effect. To be noted: NCI-H358 eGFP-delta133p53alpha fluorescence, 24 h; activation: hits give high values. Put shortly: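 NCI-H358 cells pre-induced 24 h with 10 ng/ml doxycycline to express N-terminal eGFP-delta133p53alpha, then dosed 24 h at 37C without doxycycline; fixed, Hoechst-stained, GFP intensity by laser scanning cytometry, normalized to DMSO (0%) and 57.5 uM 5-azacytidine (100%).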
Background: Quantitative high-throughput screening tests each substance at several concentrations.

The target of experiment [8] is Aldehyde dehydrogenase, mitochondrial (Homo sapiens) (UniProt P05091). As to the kind of experiment: qHTS for Inhibitors of the Aldehyde Dehydrogenase Family (ALDH2) Primary screen (AID 2061308).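 Note: plate controls were vehicle for no effect and reference inhibitor for full effect; nearly all actives have a fitted effect of over 55% in size.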

Sequence of Cellular tumor antigen p53 (Homo sapiens) (P04637 whole entry, looked up): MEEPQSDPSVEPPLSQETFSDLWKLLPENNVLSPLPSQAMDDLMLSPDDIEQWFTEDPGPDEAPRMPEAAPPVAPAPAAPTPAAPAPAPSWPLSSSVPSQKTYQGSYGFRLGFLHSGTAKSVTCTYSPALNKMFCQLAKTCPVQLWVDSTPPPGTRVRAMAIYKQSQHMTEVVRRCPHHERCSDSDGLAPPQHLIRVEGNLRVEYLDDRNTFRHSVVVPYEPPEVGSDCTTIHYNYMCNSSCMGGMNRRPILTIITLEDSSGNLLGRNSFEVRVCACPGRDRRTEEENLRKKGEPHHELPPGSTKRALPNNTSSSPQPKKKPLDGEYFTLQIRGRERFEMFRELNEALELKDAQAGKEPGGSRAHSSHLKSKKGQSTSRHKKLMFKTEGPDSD

Turning to `O=C(NNc1ccccc1)c1ccncc1`, the Potency result in experiment [1], in experiment [2], in experiment [3], in experiment [4], in experiment [5] and in experiment [6] was “inactive” each time.
For `CC(CNS(=O)(=O)C(C)C)c1ccc(-c2ccc(C#N)cc2)cc1` (centres undefined), the activation in experiment [7] was -9%. Moreover, in experiment [8], the Potency result was “inactive”.
The matching figures for `C[C@@H]1O[C@@H](O[C@H]2[C@@H]3C=CO[C@@H](O[C@@H]4O[C@H](CO)[C@@H](O)[C@H](O)[C@H]4O)[C@@H]3[C@@]3(CO)O[C@@H]23)[C@H](OC(=O)/C=C/c2ccc(O)c(O)c2)[C@H](O)[C@H]1O`: -5.34% and “inactive”.
The matching figures for `COc1cc(C(=O)OCC2=CCC3C(C(=O)O)=COC(O[C@@H]4O[C@H](CO)[C@@H](O)[C@H](O)[C@H]4O)C23)ccc1O` (some centres undefined): -9.82% and “inactive”.
The matching figures for `CC(=O)OC/C(=C/C(=O)O)CC[C@@H]1C(CO)=CC[C@@H]2C(C)(C)CCC[C@@]12C`: 2.29% and “inactive”.
Take `Cc1cc(N(C)C)ccc1-c1nc2ccc(-c3nc4ccc(N5CCN(C)CC5)cc4[nH]3)cc2[nH]1`: the Potency in experiment [7] is 30.1 µM (active). Also, the Potency entry in experiment [8] was “inactive”.
On to `C=CCC1=C[C@]2(OC)[C@H](C)[C@@H](c3ccc(O)c(OC)c3)O[C@]2(OC)CC1=O`, for which the activation in experiment [7] was -15.2%. The Potency entry in experiment [8] is “inactive”.
Take `C/C=C/C1=CC2=C(CO1)C(=O)[C@](C)(O)[C@H](OC(=O)c1c(O)cc(OC)c(O)c1C)C2`: the activation in experiment [7] is 3.82%. Moreover, the Potency result in experiment [8] was “inactive”.
Regarding `COc1cc(N2CCOCC2)ccc1Nc1ncc(F)c(Nc2ccccc2NS(C)(=O)=O)n1`, the Potency in experiment [7] is 9.53 µM (active). Further, the Potency entry in experiment [8] was “inactive”.
Take `COC(=O)C[C@H]1[C@]2(C)C3=C(C)[C@H](c4ccoc4)C[C@H]3O[C@@H]2[C@H](OC(C)=O)C2[C@](C)(C(=O)OC)C=CC(=O)[C@@]21C` (some centres undefined): the activation in experiment [7] is 11.6%. In experiment [8], the Potency result is “inactive”.
`C=C1C(O)CC2C(C(=O)O)=COC(OC3OC(CO)C(O)C(O)C3OC(=O)/C=C\c3ccc(O)cc3)C12` (centres undefined): in experiment [7], the activation was -22.9%. The Potency entry in experiment [8] is “inactive”.
The like results for `COC(=O)C1=COC(O[C@@H]2O[C@H](CO[C@@H]3O[C@H](COC(=O)/C=C\c4ccc(O)cc4)[C@@H](O)[C@H](O)[C@H]3O)[C@@H](O)[C@H](O)[C@H]2O)C2C(CO)=CCC12` (some centres undefined) were, in that order, 33% and “inactive”.
The like results for `O=C(/C=C/c1ccc(O)c(O)c1)OCc1ccccc1O[C@@H]1O[C@H](CO)[C@@H](O)[C@H](O)[C@H]1O` were, in that order, 8.4% and “inactive”.
The like results for `CC/C=C\CCO[C@@H]1O[C@H](CO[C@@H]2OC[C@H](O)[C@H](O)[C@H]2O)[C@@H](O)[C@H](O)[C@H]1O` were, in that order, -3.57% and “inactive”.
`COc1cc(/C=C/C(=O)O[C@H]2[C@@H]3C=CO[C@@H](O[C@@H]4O[C@H](CO)[C@@H](O)[C@H](O)[C@H]4O)[C@@H]3[C@@]3(CO)O[C@@H]23)ccc1O`: the activation in experiment [7] is -2.29%. The Potency result in experiment [8] was “inactive”.
Regarding `O=C(O[C@H]1[C@@H]2C[C@@H]3OC[C@](O)([C@@H]1Cl)[C@H]2C(O[C@@H]1O[C@H](CO)[C@@H](O)[C@H](O)[C@H]1O)O3)c1ccc(O)c(O)c1` (some centres undefined), the activation in experiment [7] was -22.1%. Besides, the Potency result in experiment [8] is “inactive”.
`OC[C@H]1O[C@@H](OCc2ccccc2)[C@H](O)[C@@H](O)[C@@H]1O`: in experiment [7], the activation is -9.16%. The Potency result in experiment [8] is “inactive”.
For the molecule `CC1=C(CCC(C)O[C@@H]2O[C@H](CO)[C@@H](O)[C@H](O)[C@H]2O)C(C)(C)CC(O)C1` (some centres undefined), the activation in experiment [7] was -7.63%. Moreover, the Potency entry in experiment [8] is “inactive”.
As for `CC1=CC2C(CC1OC1OC(CO)C(O)C(O)C1O)C(C)CC(=O)C2C(C)C` (centres undefined), the activation in experiment [7] is 4.58%. Further, in experiment [8], the Potency entry is “inactive”.
In the case of `COc1cc(O)cc(O[C@@H]2O[C@H](CO)[C@@H](O[C@@H]3OC[C@](O)(CO)[C@H]3O)[C@H](O)[C@H]2O)c1OC`, the activation in experiment [7] is -14.5%. The Potency result in experiment [8] is “inactive”.
The matching figures for `CC1CC=C2C1CC1(O)C(=O)CC2(C)C1(C)CO` (centres undefined): 3.82% and “inactive”.
The matching figures for `COc1cc(C2OCC3C(c4ccc(OC5OC(CO)C(O)C(O)C5O)c(OC)c4)OCC23)ccc1O` (centres undefined): -24.4% and “inactive”.
The matching figures for `COC(=O)C1=COC(O[C@@H]2O[C@H](CO)[C@@H](O)[C@H](O)[C@H]2O)/C(=C\COC(=O)/C=C/c2ccccc2)C1CC(=O)OCCc1ccc(O)cc1` (some centres undefined): -0.763% and “inactive”.
`COc1cc2nc(N3CCN(C)CC3)nc(NC3CCN(Cc4ccccc4)CC3)c2cc1OC`: the activation in experiment [7] is 2.33%. Further, the Potency result in experiment [8] was “inactive”.
The like results for `O=C(OC[C@H]1O[C@H](O[C@]2(CO)O[C@H](CO)[C@@H](O)[C@@H]2O)[C@H](O)[C@@H](O)[C@@H]1O)c1ccccc1` were, in that order, 0.763% and “inactive”.
